# Results from PubChem BioAssay (NCATS).
# Records with an inconclusive call do not appear. Calls of active or inactive are those of the source. Calls follow the shape of the dose curve; as a rule, active = well fitted curve in the direction sought with a large enough effect; inconclusive = small, poorly fitted or top-dose-only effect, or another doubt; inactive = no such curve, though single readings can be large; an effect the other way counts as inactive or inconclusive.
# Columns and labels:
# [1] = Quantitative High-Throughput drug screen in 47 multiple myeloma cell lines against the NCATS MIPE library collection: KMS12BM_JCRB cell viability assay (AID 1918971); also: nearly all actives have a fitted effect of over 35% in size
# Outline: (§1)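 Relative luminescence from CellTiter-Glo served as the viability signal, referenced to DMSO-treated (100%) and cell-free medium (0%) controls. Treatment lasted 48 hours at 37C with 500 cells per well.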
# [2] = Quantitative High-Throughput drug screen in 47 multiple myeloma cell lines against the NCATS MIPE library collection: KMS12PE_JCRB cell viability assay (AID 1918972); also: nearly all actives have a fitted effect of over 30% in size
# Outline: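 qHTS of the MIPE 4.0 collection: 500 myeloma cells/well, 48 h drug exposure at 37C in 5% CO2, then CellTiter-Glo for 5 min at room temperature before luminescence reading.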
# [3] = Quantitative High-Throughput drug screen in 47 multiple myeloma cell lines against the NCATS MIPE library collection: KMS20_JCRB cell viability assay (AID 1918973); also: nearly all actives have a fitted effect of over 45% in size
# Outline: (§2)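 Myeloma cells (500 per well) were exposed to MIPE 4.0 compounds by pin transfer and incubated 48 hours at 37C, 5% CO2. Viability was read as ATP by CellTiter-Glo luminescence, normalised to DMSO (100%) and media-only (0%) wells.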
# [4] = Quantitative High-Throughput drug screen in 47 multiple myeloma cell lines against the NCATS MIPE library collection: KMS26_JCRB cell viability assay (AID 1918975); also: nearly all actives have a fitted effect of over 45% in size
# Outline: as §1
# [5] = Quantitative High-Throughput drug screen in 47 multiple myeloma cell lines against the NCATS MIPE library collection: MMM1_PLB cell viability assay (AID 1918976); also: nearly all actives have a fitted effect of over 35% in size
# Outline: (§3)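 Viability after 48 h drug exposure was measured as ATP-dependent luminescence. Cells, 500 per well, sat at 37 °C under 5% CO2; DMSO wells set 100%, media-only wells 0%.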
# [6] = Quantitative High-Throughput drug screen in 47 multiple myeloma cell lines against the NCATS MIPE library collection: NCIH929_DSMZ cell viability assay (AID 1918978); also: nearly all actives have a fitted effect of over 35% in size
# Outline: as §3
# [7] = Quantitative High-Throughput drug screen in 47 multiple myeloma cell lines against the NCATS MIPE library collection: OCIMY1_PLB cell viability assay (AID 1918979); also: nearly all actives have a fitted effect of over 35% in size
# Outline: as §3
# [8] = Quantitative High-Throughput drug screen in 47 multiple myeloma cell lines against the NCATS MIPE library collection: MOLP8_DSMZ cell viability assay (AID 1918977); also: nearly all actives have a fitted effect of over 45% in size
# Outline: as §3
# [9] = Quantitative High-Throughput drug screen in 47 multiple myeloma cell lines against the NCATS MIPE library collection: MM1S_ATCC cell viability assay (AID 1918980); also: nearly all actives have a fitted effect of over 45% in size
# Outline: as §3
# [10] = Quantitative High-Throughput drug screen in 47 multiple myeloma cell lines against the NCATS MIPE library collection: KMS21BM_JCRB cell viability assay (AID 1918974); conditions: ATP luminescence, 48 h; viability: at 45.8 µM (top of the series)
# Outline: as §2
# Potency is read from the fitted curve at half-maximal effect.
Structure (SMILES),Potency [1],Potency [2],Potency [3],Potency [4],Potency [5],Potency [6],Potency [7],Potency [8],Potency [9],Potency [10]
Cc1nn(Cc2ccccc2Cl)c(C)c1CN(C)CC(O)COc1ccc(Cl)cc1 (stereo not given),23.5 µM (active),5.9 µM (active),11.8 µM (active),20.9 µM (active),18.7 µM (active),23.5 µM (active),18.7 µM (active),,,
Clc1ccc(C2(c3ccc(-c4cn[nH]c4)cc3)CCNCC2)cc1,23.5 µM (active),23.5 µM (active),5.26 µM (active),20.9 µM (active),1.48 µM (active),2.96 µM (active),23.5 µM (active),20.9 µM (active),14.8 µM (active),
O=S(=O)(NCCNCC=Cc1ccc(Br)cc1)c1cccc2cnccc12,16.6 µM (active),16.6 µM (active),11.8 µM (active),13.2 µM (active),20.9 µM (active),14.8 µM (active),,,,
C[C@@]1(C(=O)Nc2ccc(F)nc2)CCCN1c1nc(Nc2cc(C3CC3)[nH]n2)c2cccn2n1,0.935 µM (active),0.166 µM (active),,0.0066 µM (active),0.0209 µM (active),0.0235 µM (active),,,,
O=C(Nc1ncc(SCCN2CCCC2)s1)[C@]1(c2ccc(S(=O)(=O)C3CC3)cc2)C[C@@H]1C1CCCCC1,23.5 µM (active),5.26 µM (active),,23.5 µM (active),14.8 µM (active),20.9 µM (active),26.4 µM (active),16.6 µM (active),20.9 µM (active),
CC1(C)C(N(O)C(=O)Nc2ccc(Cl)cc2)N(c2ccc(Cl)cc2)C(=O)N1CC(=O)NN=CC=Cc1ccc([N+](=O)[O-])o1 (stereo not given),8.33 µM (active),inactive,,8.33 µM (active),14.8 µM (active),7.43 µM (active),8.33 µM (active),3.72 µM (active),,
CC[C@H](NC(=O)[C@H](C)NC)C(=O)N1C[C@@H](O)C[C@H]1Cc1c(-c2[nH]c3cc(F)ccc3c2C[C@H]2C[C@H](O)CN2C(=O)[C@H](CC)NC(=O)[C@H](C)NC)[nH]c2cc(F)ccc12,inactive,11.8 µM (active),4.69 µM (active),,,20.9 µM (active),,inactive,3.32 µM (active),
COc1cc(F)c(C(C)C)cc1-c1ccc(C(F)(F)F)cc1CN1C(=O)O[C@H](c2cc(C(F)(F)F)cc(C(F)(F)F)c2)[C@@H]1C,3.32 µM (active),inactive,,inactive,1.18 µM (active),inactive,inactive,,,
NC(=O)c1noc([C@H](CCCC2CCCCC2)CC(=O)NO)n1,7.43 µM (active),5.26 µM (active),,11.8 µM (active),16.6 µM (active),14.8 µM (active),,,,
O=C(O)CCC=CCC[C@@H]1[C@H](N2CCCCC2)[C@@H](O)C[C@@H]1OCc1ccc(-c2ccccc2)cc1,inactive,inactive,,inactive,inactive,inactive,,inactive,inactive,
CC(C)=CCCC(C)=CCCC(C)=CCCC(C)=CCCC(C)=CCCC(C)=CCCC(C)=CCCC(C)=CCCC(C)=CCO,inactive,inactive,,inactive,inactive,inactive,inactive,9.35 µM (active),inactive,
CNC(=O)c1cc(COc2nnc(Nc3ccc(Cl)cc3)c3ccoc23)ccn1,26.4 µM (active),6.62 µM (active),inactive,,,inactive,23.5 µM (active),,inactive,
CC(C)C[C@@H](C(=O)N[C@H](C(=O)OC1CCCC1)c1ccccc1)[C@H](O)C(=O)NO,18.7 µM (active),2.09 µM (active),,18.7 µM (active),23.5 µM (active),18.7 µM (active),16.6 µM (active),23.5 µM (active),20.9 µM (active),
CCOC(=O)N1CCN([N+]([O-])=NOc2cc(ON=[N+]([O-])N3CCN(C(=O)OCC)CC3)c([N+](=O)[O-])cc2[N+](=O)[O-])CC1,5.26 µM (active),inactive,,2.35 µM (active),6.62 µM (active),2.64 µM (active),7.43 µM (active),2.35 µM (active),9.35 µM (active),
CCCCCCCCCCCCCCCC(=O)O[C@H]1[C@@H](O)[C@@H](O)[C@@H]([C@H](NC(=O)[C@@H]2C[C@@H](CCC)CN2C)[C@H](C)Cl)O[C@@H]1SC,4.69 µM (active),inactive,,inactive,4.18 µM (active),2.96 µM (active),,,,
Cc1cc(OCCCS(C)(=O)=O)cc(C)c1-c1cccc(COc2ccc3c(c2)OC[C@H]3CC(=O)O)c1,13.2 µM (active),5.26 µM (active),,inactive,14.8 µM (active),20.9 µM (active),inactive,,,
Cc1cc(CS(=O)(=O)c2ccccc2)cc(OCc2ccc(CN3CCC[C@H]3CO)cc2)c1,16.6 µM (active),16.6 µM (active),,5.26 µM (active),13.2 µM (active),inactive,inactive,,,
CCCC1OC2C[C@@H]3[C@H]4CCC5=CC(=O)C=C[C@]5(C)[C@H]4C(O)C[C@]3(C)[C@]2(C(=O)CO)O1 (stereo not given in full),20.9 µM (active),inactive,,inactive,0.0066 µM (active),0.296 µM (active),inactive,,,
O=c1cc(-c2ccc(O)c(O)c2)oc2cc(O)cc(O)c12,inactive,inactive,,inactive,,,,,,2.09 µM (active)

Structure (SMILES),Potency [1],Potency [2],Potency [3],Potency [4],Potency [5],Potency [6],Potency [7],Potency [8],Potency [9],Potency [10]
CN1C(=O)C[C@H](C(=O)N[C@@H](Cc2cnc[nH]2)C(=O)N2CCC[C@@H]2C(N)=O)NC1=O,16.6 µM (active),inactive,,inactive,4.69 µM (active),,,,,
Clc1ccc(COC(Cn2ccnc2)c2ccc(Cl)cc2Cl)c(Cl)c1 (stereo not given),20.9 µM (active),18.7 µM (active),,23.5 µM (active),16.6 µM (active),18.7 µM (active),,18.7 µM (active),,
CC(C)CNc1ccnc(NCc2csc(-c3ccccc3)n2)n1,16.6 µM (active),4.69 µM (active),,16.6 µM (active),5.9 µM (active),20.9 µM (active),,20.9 µM (active),20.9 µM (active),
COc1cc2c(cc1OC)[C@@H]1Cc3ccc(OC)c(OC)c3CN1CC2,18.7 µM (active),0.332 µM (active),,4.69 µM (active),16.6 µM (active),inactive,inactive,7.43 µM (active),2.96 µM (active),
CNC1CCC(N(Cc2cccc(-c3ccncc3)c2)C(=O)c2sc3ccccc3c2Cl)CC1 (stereo not given),18.7 µM (active),8.33 µM (active),,20.9 µM (active),20.9 µM (active),10.5 µM (active),23.5 µM (active),16.6 µM (active),,
O=C(CO)N1CCC(c2[nH]nc(-c3ccc(Cl)cc3)c2-c2ccncn2)CC1,0.935 µM (active),inactive,,inactive,0.148 µM (active),inactive,,inactive,20.9 µM (active),
CN(C)N=Nc1nc[nH]c1C(N)=O,inactive,0.166 µM (active),,20.9 µM (active),4.69 µM (active),inactive,inactive,,,
CC[C@H](C=C[C@@H](C)[C@H]1CC[C@H]2[C@@H]3CC=C4C[C@@H](O)CC[C@]4(C)[C@@H]3CC[C@]12C)C(C)C,inactive,inactive,inactive,,,inactive,inactive,,,
C=CC[N+]1([C@H]2C[C@H]3[C@@H]4CC[C@H]5C[C@H](O)[C@@H](N6CCOCC6)C[C@]5(C)[C@@H]4CC[C@]3(C)[C@H]2OC(C)=O)CCCC1,inactive,inactive,inactive,,,,inactive,,18.7 µM (active),
CC[C@]1(O)C[C@H]2CN(CCC3=c4ccccc4=N[C]3[C@@](C(=O)OC)(c3cc4c(cc3OC)N(C)[C@H]3[C@@](O)(C(N)=O)[C@H](O)[C@]5(CC)C=CCN6CC[C@]43[C@@H]65)C2)C1,0.0047 µM (active),0.132 µM (active),,0.0662 µM (active),0.132 µM (active),0.166 µM (active),0.662 µM (active),0.148 µM (active),0.235 µM (active),
CNC(=O)c1cc(Oc2ccc(NC(=O)Nc3ccc(Cl)c(C(F)(F)F)c3)c(F)c2)ccn1,18.7 µM (active),4.69 µM (active),,23.5 µM (active),8.33 µM (active),,23.5 µM (active),13.2 µM (active),,2.96 µM (active)
O=C(C=Cc1ccc(O)cc1)c1ccc(O)cc1O,20.9 µM (active),14.8 µM (active),,23.5 µM (active),5.9 µM (active),16.6 µM (active),,14.8 µM (active),23.5 µM (active),
NCC1CCC(C(=O)O)CC1 (stereo not given),inactive,inactive,,inactive,0.0148 µM (active),inactive,,,,
CN(C)CCOc1ccc(-c2nc(-c3ccc4c(c3)CCC4=NO)c(-c3ccncc3)[nH]2)cc1,20.9 µM (active),10.5 µM (active),,18.7 µM (active),20.9 µM (active),16.6 µM (active),,14.8 µM (active),,7.43 µM (active)
N#CC1(c2cccc(C(=O)Nc3cc(Oc4ccc5nc(NC(=O)C6CC6)sc5n4)ccc3F)c2Cl)CC1,13.2 µM (active),2.09 µM (active),0.469 µM (active),,,6.62 µM (active),0.332 µM (active),,,
O[C@@H](COc1cccc2ncccc12)CN1CCN(C2c3ccccc3[C@@H]3[C@H](c4ccccc42)C3(F)F)CC1 (stereo not given in full),23.5 µM (active),inactive,,20.9 µM (active),26.4 µM (active),11.8 µM (active),,23.5 µM (active),7.43 µM (active),
CC(NCCc1ccc(O)cc1)C(O)c1ccc(O)cc1 (stereo not given),inactive,inactive,,inactive,14.8 µM (active),inactive,inactive,inactive,5.9 µM (active),
CCC(C)SSc1ncc[nH]1 (stereo not given),13.2 µM (active),9.35 µM (active),,3.72 µM (active),7.43 µM (active),3.72 µM (active),8.33 µM (active),4.18 µM (active),,
CN1CCN(c2cccc(Nc3nc4c(-c5ccc(S(C)(=O)=O)cc5)cccn4n3)c2)CC1,9.35 µM (active),0.833 µM (active),,20.9 µM (active),16.6 µM (active),2.64 µM (active),,9.35 µM (active),,
